High-throughput results as filed in PubChem.
LDHA inh = qHTS assay for inhibitors of human lactate dehydrogenase | L-lactate dehydrogenase A chain (Homo sapiens), P00338 | purified LDHA, NADH/diaphorase-resazurin fluorescence; active compounds read low | activity change, % (values are at about 110 or 230 µM) | 480,000 compounds, 0.15% hits | AID 1347041, 2019; in the data active means activity change below about -30%; inconclusive means mostly about -25% to -30%;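 further: plate controls were DMSO wells for no effect and wells without enzyme for full effect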
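Remaining NADH was detected by diaphorase (0.133 mg/mL) converting 37 µM resazurin to fluorescent resorufin, read at 0 and 20 minutes. The preceding 5-minute room-temperature reaction used 2 nM LDHA, 0.2 mM sodium pyruvate and 0.06 mM NADH at pH 7.4.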
AT treatment = qHTS Assay for Identifying a Potential Treatment of Ataxia-Telangiectasia | F2112 A-T fibroblasts, KAP-1 phosphorylation AlphaLISA; neocarzinostatin DNA damage 30 min before lysis | Potency, µM (doses to about 57.5 µM), for the others: top-dose activation, hits mostly activators | 320,000 compounds, 0.19% hits; further: potency means the concentration at half of the fitted maximal effect; % of control where 0% means no effect; nearly all actives have a fitted effect of over 45% in size
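hTERT-immortalized A-T patient fibroblasts (F2112), 500 cells/well in OPTI-MEM, 1% FBS, got compounds for 60 min, then NCS for 30 min at 37C. Lysates were then assayed for phospho-KAP-1 by AlphaLISA (anti-pKAP1 donor, anti-KAP1 acceptor beads), 6 hr at 25C.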
Apoferritin bind = qHTS Assay for Identification of Novel General Anesthetics; apoferritin/1-aminoanthracene competitive binding, fluorescence; AID 485281, 2010; 350,000 compounds, 0.074% hits; Potency, µM (series often up to 77.5 µM), for inactives: top-dose activity change, negative = displacement, actives largely listed as inhibitors; Ferritin light chain (Equus caballus), P02791; further: potency means the concentration at half of the fitted maximal effect; on the % scale 0 is the no-effect control and ±100 the full control effect; nearly all actives have a fitted effect of over 20% in size
Target sequence (P02791 2-175 limits assumed): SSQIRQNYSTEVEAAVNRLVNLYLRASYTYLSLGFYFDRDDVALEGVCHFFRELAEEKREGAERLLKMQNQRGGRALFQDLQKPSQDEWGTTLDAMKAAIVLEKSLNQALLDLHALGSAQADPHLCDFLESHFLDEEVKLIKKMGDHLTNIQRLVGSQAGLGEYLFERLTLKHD
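Horse-spleen apoferritin (10 uM) was mixed with 50% saturated 1-aminoanthracene in PBS, exposed to compounds for 10 min at room temperature, and read for fluorescence (ex 380 nm, em 535 nm). Competitive displacement was fitted with a four-parameter Hill equation.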
RGS4 inh = Inhibitors of Regulator of G Protein Signaling (RGS) 4: qHTS; Transcreener GDP fluorescence polarization, RGS4-accelerated GTP hydrolysis; Potency, µM (highest dose often 114 µM), for inactives: at the highest dose activity change, negative = inhibition, most hits filed as inhibitors; 390,000 compounds, 0.039% hits; AID 504845, 2011; further: potency means the concentration at half of the fitted maximal effect; on the % scale 0 is the no-effect control and ±100 the full control effect; nearly all actives have a fitted effect of over 75% in size
Target sequence (P49798 whole entry, looked up): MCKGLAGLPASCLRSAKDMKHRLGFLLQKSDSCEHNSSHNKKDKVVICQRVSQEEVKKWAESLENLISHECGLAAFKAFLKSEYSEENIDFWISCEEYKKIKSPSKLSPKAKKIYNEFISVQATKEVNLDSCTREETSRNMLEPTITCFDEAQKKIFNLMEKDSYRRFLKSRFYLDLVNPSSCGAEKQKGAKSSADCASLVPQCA
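MLSMR compounds (23 nl, pin-transferred) preincubated 10 min at room temperature with a 500nM (2x) first reagent, then RGS4 at 900nM (2x) plus Transcreener GDP mix added; fluorescence polarization (620/688 nm) read before and after 90 min at 30 °C.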
Numbers without * were called inactive; i = inactive; ? = inconclusive; · = not tested or not shown; ! = not confirmed by another sample; [ ] = remark or other dose. Sampled rows, rich in hits. Any-hit rate of the full collection: about 0.35%. Unless noted, the call rests on the fitted dose curve; in most records, active means well fitted curve in the direction sought with a large enough effect; inconclusive means small, poorly fitted or top-dose-only effect, or another doubt; inactive means no such curve, though single readings can be large; an effect the other way counts as inactive or inconclusive.

SMILES | LDHA inh | AT treatment | Apoferritin bind | RGS4 inh
Cc1cc(-c2csc(N3CCN(C)CC3)n2)c(C)n1NC(=O)c1nn(C)c(=O)c2ccccc12 | 0.5 | · | · | ·
O=c1oc2ccccc2cc1-c1csc(Nc2ccccc2Cl)n1 | -1.3 | · | · | ·
CC(=O)N(c1ccc(C)cc1)S(=O)(=O)c1ccc(Cl)cc1 | -5.4 | 0.1% | -16.4% | 2.3%
CCc1n[nH]c(=S)n1/N=C/c1ccc(NC(C)=O)cc1 | 1.4 | -1.6% | -3.3% | -34.6%
CCCOc1ccc(/C(O)=C2\C(=O)C(=O)NC2c2ccc(C(C)(C)C)cc2)cc1 (stereo not drawn) | 13.7 | · | · | ·
Oc1ccc2cccc(O)c2c1 | 19.5 | · | · | ·
Cc1ccc(Cl)cc1NC(=O)Nc1cn(CC(C)C)c(=O)c2ccccc12 | -39.9* | · | ? | -34.8%
CC1(C)O[C@@H]2[C@@H](CO[C@@]3(COS(N)(=O)=O)OC(C)(C)O[C@@H]23)O1 | · | · | 2.9% | ·
CC(C)=CC(=O)Nc1ccc(F)c(Cl)c1 | 4.6 | · | · | ·
COc1ccc(-c2oc3cccnc3c2/C=C/c2ccc(OC)c(OC)c2)cc1 | 0.3 | 28.2µM* | 68.5% | -6.4%
Clc1ccc2[nH]c3c(NCCN4CCOCC4)ncnc3c2c1 | -11.2 | -3.5% | 0.2% | -20.8%
CC(C)(C)c1ccc(NS(=O)(=O)c2ccc(N)cc2)cc1 | 0.9 | 4.0% | ? | -7.4%[56.9 µM]
Cn1c2ccccc2c(=O)c2cc(C#Cc3cccc(N)c3)ccc21 | -9.9 | 0.2% | · | 13.2%
Cc1nn(Cc2ccccc2)c(C)c1/C=N/NC(=O)c1ccncc1 | 0.2 | -6.9% | 2.3% | -13.5%
O=C(O)CC(c1ccncc1)c1c[nH]c2ccccc12 (stereo not drawn) | 37.2 | · | · | ·
Cc1ncc(-c2ccc(S(=O)(=O)Nc3ccc(C)c(F)c3)cc2)o1 | -31.2* | · | · | ·
Cc1ccc2nc(-c3ccc(-c4cccc(Cl)c4)cc3)c(NCc3ccccc3)n2c1 | -1.8 | 25.1µM* | · | 10.7%
Cc1ccccc1CN1CCN(Cc2ccccc2C(F)(F)F)CC1 | -38.6* | ? | 63.1% | -10.1%
COC(=O)CCc1c(C)c(C(=O)c2cc(OC)c(OC)c(OC)c2)c2ccccn12 | -3.8 | 3.55µM* | 3.9% | 10.0%
CCc1ccccc1NC(=O)C(=O)NCCCN1CCOCC1 | -8.1 | · | 2.3% | 16.8%
Cc1cccc(Cn2c(NCCO)nc3c2c(=O)n(C)c(=O)n3C)c1 | -6.5 | 31.6µM* | -2.9% | 5.0%
Cc1c(O)ccc2cc(S(=O)(=O)c3ccccc3)c(=O)oc12 | 0.8 | 12.6µM* | i | -7.2%
COC(=O)CCCC1=CC2=CC(=O)C(C)(OC(=O)c3cccs3)C(=O)C2=CN1C1CC1 (stereo not drawn) | 15.7 | -19.4% | -1.1% | -19.2%
CC1CC(NC(=O)c2cc3c(=O)n4ccccc4nc3n2C)CC(C)(C)C1 (stereo not drawn) | -1.0 | 28.2µM* | 35.6% | -10.7%
O=C1C(=Cc2cn(-c3ccccc3)nc2-c2ccc(OCc3ccccc3F)cc2)SC(=S)N1CCS(=O)(=O)O | -33.7* | · | · | ·
SMILES | LDHA inh | AT treatment | Apoferritin bind | RGS4 inh
CN(C)C(=O)CCS(=O)(=O)Cc1coc(-c2ccc(F)cc2)n1 | -34.1* | · | · | ·
Cc1cc(C)c2c(=O)cc(C(=O)NCc3ccccc3)oc2c1 | -1.3 | 35.5µM* | -17.2% | -49.2%
O=C(Nc1ccc(NC(=O)c2ccc(Cl)cc2Cl)cc1)c1ccc2c(c1)OCO2 | -0.6 | 6.6% | 30.1% | 1.3%
O=C1C(=C2SCCS2)CCc2ccccc21 | 62.8 | · | · | ·
Cc1ccc(CN2CCNC(=O)C2CC(=O)NC2CCCCCC2)cc1 (stereo not drawn) | 0.9 | 7.9% | ? | -22.2%
Cc1ccccc1CN(C)CCc1ccccn1 | -32.1* | -1.2% | -4.2% | 19.7%
C[C@@H](N)C(=O)O | · | · | -3.2% | 21.2µM*!
O=C(COC(=O)Cn1cnc2ccccc2c1=O)Nc1ccc(Cl)c(C(F)(F)F)c1 | -4.1 | -5.5% | 25.1µM* | 11.4%
CC(C)c1ccc(/C=C(/C#N)C(=O)Nc2cccc3ncccc23)cc1 | -15.0 | · | · | ·
